The list is a sample of the results.
aSyn 5UTR act – Activators via SNCA 5'UTR binding, MLPCN; alpha-synuclein 5'UTR reporter, activators screen; activity score, % (tested at 7.5 µM), hits read low; actives 7.1% (n = 300,000); AID 1814, 2009; in the data active = activity score below about -60%
Starred values were filed as active, the others as inactive.

SMILES	aSyn 5UTR act
O=C(CSc1ncn[nH]1)Nc1nnc(-c2ccccc2)s1	-74*
Nc1ccc(NC(=O)NC2CCCCC2)cc1[N+](=O)[O-]	-161*
CC(=O)Nc1nc(-c2ccc(Cl)cc2)ns1	-206*
CCN1CCN(Cc2ccc(NC(=O)Nc3ccc(SC)cc3)cc2)CC1	-103*
CN(C)c1ccc(/C=C/c2cc[n+]([O-])cc2)cc1	-114*
CCOC(=O)c1sc(Nc2nc3ccc(OC)cc3s2)cc1C	-69*
O=C(c1ccco1)N1CCC(c2ccccc2)C1 (stereo unspecified)	-109*
CC1Cc2nc(SCC(=O)Nc3ccc4c(c3)OCO4)n(Cc3ccccc3)c(=O)c2S1 (stereo unspecified)	-95*
Cc1ccc(/C=C/C(=O)c2cc(Br)ccc2OC(=O)c2ccco2)cc1	-94*
O=C(CSc1nccn1-c1ccccc1)Nc1ccc2c(c1)OCO2	-69*
CC(=O)Nc1cccc(NC(=O)c2ccc(COc3ccccc3)cc2)c1	-142*
Cc1oc(-c2ccc3ccccc3c2)nc1CN(C)C(C)c1ccncn1 (stereo unspecified)	-80*
Oc1cccc(C(Nc2nccs2)c2ccc3cccnc3c2O)c1 (stereo unspecified)	132
CSCc1c(C(=O)NC2CCCc3ccccc32)oc2ccccc12 (stereo unspecified)	51
COc1cc(/C=N/NC(=Nc2ccc(C)cc2)c2nc3ccccc3s2)ccc1O	-148*
COc1ccc(C/C(C)=N/NC(=S)Nc2ccccc2F)cc1	-152*
O=C(Nc1nnc(-c2ccco2)s1)C1CCCCC1	-95*
COc1ccc(-c2csc(-c3ccc(O)cc3)n2)cc1	-215*
CC(C)(C)n1nc(-c2ccc(F)cc2)c2c(N)ncnc21	71
O=C(Nc1ccccc1)N1CCCC2CCCCC21 (stereo unspecified)	-125*
CC(C)OC(=O)/C(C#N)=C/c1c[nH]c2ccccc12	-80*
COc1cc2cc(-c3ccc(OC)c(OC)c3C)nc(N)c2cc1OC	96
CC1CC1C(=O)OCC(=O)NC(=O)NC12CC3CC(CC(C3)C1)C2 (stereo unspecified)	-118*
C=CCOn1c(=O)c(-c2cc3ccccc3o2)[n+]([O-])c2ccccc21	-144*
O=c1oc2c(CN3CCOCC3)c(O)ccc2c2ccccc12	-72*
SMILES	aSyn 5UTR act
N/C(=N\OC(=O)c1ccccc1Br)c1ccc([N+](=O)[O-])cc1	-103*
CCCc1c(C(=O)N/N=C/c2ccc(OC)c(OCc3ccccc3)c2)nnn1-c1nonc1N	-95*
Cc1ccc(NC(=S)NC2CCCCC2)cc1S(=O)(=O)N(C)C	-65*
CC1CCC(NC(=O)c2ccc(NS(=O)(=O)c3ccc4[nH]c(=O)[nH]c4c3)cc2)CC1 (stereo unspecified)	-124*
CNC(=O)NC(=O)C(C)OC(=O)c1c2c(nc3ccccc13)/C(=C/c1cccs1)CC2 (stereo unspecified)	-143*
COc1ccc(-c2cc(O)cc(O)c2)cc1	-143*
N=C(N)SCc1nc2ccccc2c(=O)n1-c1ccccc1	-95*
Cc1ccc(O)c(Nc2ncnc3ccccc23)c1	-96*
CCN1/C(=C\C(=S)Nc2ccccc2)Sc2ccccc21	-144*
O=C(c1ccco1)N1CCN(Cc2c(F)cccc2Cl)CC1	-75*
COc1cc(C=O)c(Br)cc1OCc1ccc(C)cc1	-204*
O=c1[nH]c2ccccc2nc1-c1ccc(Cl)cc1	-72*
Cc1cc(C)n(-c2nc(-c3ccccc3)cs2)n1	-89*
CC1N/C(=C\C(=O)c2ccccc2)N(O)C1(C)C (stereo unspecified)	-124*
COC(=O)Cc1c(OC)ccn(CCc2c[nH]c3ccccc23)c1=O	-149*
O=C(Nc1nc2ccccc2[nH]1)c1ccc(Cl)c(S(=O)(=O)N2CCCC2)c1	-148*
COCCNc1c(-c2ccc(O)cc2)nc2ccc(Cl)cn12	-69*
CCCOc1ccc2c(C)c(CC(=O)OC)c(=O)oc2c1	-118*
O=C(Nc1nccs1)c1sc2ccccc2c1Cl	53
O=C(Cc1ccccc1)N/N=C/c1ccccc1OCc1ccc(Cl)cc1	-95*
CCCc1nnc(-c2ccc(OC)cc2)o1	-67*
O=C(CSc1nncs1)NC(=O)Nc1ccc2c(c1)OCCO2	-134*
CCOc1ccc(N/C=C\C(=O)c2ccc3c(c2)OCO3)cc1	-89*
Nc1nonc1-n1nnc(C(=O)N/N=C/c2cc(Br)ccc2O)c1CNc1ccccc1	70
CCN(CC)c1ccc(NC(=S)NC(=O)c2ccco2)cc1	-214*
SMILES	aSyn 5UTR act
COc1ccc(/C(C#N)=C/c2ccccn2)cc1	-172*
CC1CCCN(c2ccc([N+](=O)[O-])cc2C(=O)c2ccccc2)C1 (stereo unspecified)	84
Cc1cc(=O)[nH]c(N=N/C(=N/Nc2ccc(O)cc2)c2ccccc2)n1	-100*
O=C(NC(=S)N1CCOCC1)c1cc2ccccc2o1	-74*
O=C(NN=C1CCCC1)c1n[nH]c2c1CCCC2	-73*
ON=C1c2cc(OCCN3CCCCC3)ccc2-c2ccc(OCCN3CCCCC3)cc21	-189*
Cn1c(CNc2ccc(Br)cc2)nc2ccccc21	-172*
CCOC(=O)c1cnn(-c2ccccn2)c1N	-116*
Cc1ccccc1C(=O)Nc1ccc(Br)c(C)n1	-113*
Cc1ccc(C)c(C(=O)Nc2nc3ccccc3[nH]2)c1	-69*
Cn1c(-c2cc3ccccc3oc2=O)nc2ccccc21	-97*
O=C(Nc1cc2ccccc2oc1=O)c1ccccc1	74
CC(=O)Nc1ccc(-c2nc3ccc(NC(C)=O)cc3o2)cc1	-104*
O=C(Nc1nc(-c2ccccc2)cs1)c1ccco1	-98*
COc1cccc(/C=C2\CCc3ccccc3C2=O)c1	-97*
O=C(CCCc1ccccc1)Nc1cccnc1	-82*
CC1CCN(C(C(=O)NC2CCCCC2)c2cc3c(cc2[N+](=O)[O-])OCO3)CC1 (stereo unspecified)	-102*
Cc1ccc(-c2nnn(CCC(=O)NC(C)(C)C)n2)cc1	-80*
Cc1coc(C)c1C(=O)Nc1ccc2ccccc2c1	-162*
Cc1ccc(C(=O)/C=C/Nc2ccc3c(c2)OCO3)cc1	-182*
O=C(Nc1ccccc1)C1=C[C@H](c2ccc3c(c2)OCO3)C[C@H](OCCCCO)O1	-89*
COc1ccccc1N1CCN(/N=C/c2cc(Br)ccc2F)CC1	-93*
CC(=O)Oc1ccc(Cl)cc1/C=C/c1ccc2ccccc2n1	-259*
C/C(=N\NC(=O)c1nnn(-c2nonc2N)c1CN1CCc2ccccc21)c1ccccc1O	75
CCOC(=O)c1c(C)[nH]c(C(=O)CN2C(=O)NC3(CCCC3)C2=O)c1C	-67*
SMILES	aSyn 5UTR act
CC1(C)N=C(N)N=C(N)N1c1ccccc1	99
Nc1c(-c2ccc(Cl)cc2)cnc2c(-c3ccccc3)cnn12	-205*
COc1ccccc1N1CCN(S(=O)(=O)CCNC(=O)c2cc(OC)c(OC)c(OC)c2)CC1	61
O=C(COc1ccc(Cl)cc1Br)Nc1ccncc1	-146*
COc1ccc(-c2csc(N)n2)cc1	-101*
O=C(Nc1cc(Br)ccc1O)c1cc(-c2ccccc2)on1	-131*
Fc1cccc2sc(Nc3nnc(-c4ccccc4)o3)nc12	-90*
C/C(=N\Nc1nc(Cl)c(Cl)cc1Cl)c1ccc(S(=O)(=O)NCc2ccco2)cc1	-64*
